According to PubChem BioAssay (EPA / NIEHS):
The source made the active and inactive calls. Rule for the calls: active = hit-call score of the fitted dose curve at least 0.9, where 1 is the maximum; inactive = score below 0.9.

Experiments:
[1] = read-out: Interferon-gamma inducible Protein 10 (IP10), CXCL10 (gene 3627); assay: BSK_hDFCGF_IP10: BioMAP Diversity Plus: hDFCGF Assay for Interferon-gamma inducible Protein 10 (IP10) Biomarker Activity (AID 2283053); settings: primary human foreskin fibroblasts; actives raise or lower the signal
Summary of the method: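 ELISA quantification of IP-10 after a 24 h chemical exposure of human dermal foreskin fibroblast primary cultures. Both increases and decreases versus DMSO fitted.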

[2] = read-out: Urokinase-type plasminogen activator receptor (uPAR), PLAUR (gene 5329); assay: BSK_CASM3C_uPAR: BioMAP Diversity Plus: CASM3C Assay for Urokinase-type plasminogen activator receptor (uPAR) Biomarker Activity (AID 2283054); settings: primary human coronary artery smooth muscle cells; actives raise or lower the signal;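 note: cell-surface uPAR protein level quantified by ELISA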
[3] = read-out: Vascular cell adhesion molecule 1 (VCAM1), VCAM1 (gene 7412); assay: BSK_CASM3C_VCAM1: BioMAP Diversity Plus: CASM3C Assay for Vascular cell adhesion molecule 1 (VCAM1) Biomarker Activity (AID 2283055); settings: primary human coronary artery smooth muscle cells; actives raise or lower the signal;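 note: VCAM-1 protein level quantified by ELISA on the cells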
[4] = read-out: Epidermal growth factor receptor (EGFR), EGFR (gene 1956); assay: BSK_hDFCGF_EGFR: BioMAP Diversity Plus: hDFCGF Assay for Epidermal growth factor receptor (EGFR) Biomarker Activity (AID 2283057); settings: primary human foreskin fibroblasts; actives raise or lower the signal
Summary of the method: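 EGFR levels by ELISA in human dermal fibroblast cultures, 24 h post-treatment, fitted bidirectionally versus DMSO. Parallel wells stained with sulforhodamine B to detect overt cytotoxicity.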

[5] = read-out: Interleukin-8 (IL8), CXCL8 (gene 3576); assay: BSK_hDFCGF_IL8: BioMAP Diversity Plus: hDFCGF Assay for Interleukin-8 (IL8) Biomarker Activity (AID 2283058); settings: primary human foreskin fibroblasts; actives raise or lower the signal
Summary of the method: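 Primary human foreskin fibroblasts (hDFCGF system) dosed with chemical; IL-8 measured by ELISA 24 hours later. Bidirectional curve fitting relative to DMSO baseline; cytotoxicity tracked in parallel cultures by SRB total protein staining.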

[6] = BSK_hDFCGF_Proliferation: Cell Proliferation Assessment in the BioMAP Diversity Plus: hDFCGF Assay (AID 2283059); settings: primary human foreskin fibroblasts;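 note: curves fitted for both rise and fall of signal versus DMSO baseline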
Summary of the method: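 This proliferation readout used SRB total-protein staining of human foreskin fibroblasts […], normalized to DMSO with bidirectional curve fitting.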

[7] = read-out: Macrophage colony-stimulating factor (MCSF), CSF1 (gene 1435); assay: BSK_hDFCGF_MCSF: BioMAP Diversity Plus: hDFCGF Assay for Macrophage colony-stimulating factor (MCSF) Biomarker Activity (AID 2283060); settings: primary human foreskin fibroblasts; actives raise or lower the signal
Summary of the method: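 Human foreskin fibroblast primary cultures; M-CSF measured by ELISA 24 hours after chemical dosing. Bidirectional fitting relative to DMSO, with overt cytotoxicity tracked by parallel SRB total-protein staining (0.1% SRB, 10% TCA fixation, 560 nm).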

[8] = BSK_hDFCGF_SRB: Viability Assessment in the BioMAP Diversity Plus: hDFCGF Assay (AID 2283061); settings: primary human foreskin fibroblasts;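 note: cells exposed to compound for 24 h before the read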
Summary of the method: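 Human foreskin fibroblasts in 96-well plates were treated 24 h. Total protein was measured by 0.1% SRB staining after 10% TCA fixation, read at 560 nm. Data were fitted bidirectionally against DMSO.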

[9] = read-out: TIMP metallopeptidase inhibitor 1 (TIMP1), TIMP1 (gene 7076); assay: BSK_hDFCGF_TIMP1: BioMAP Diversity Plus: hDFCGF Assay for TIMP metallopeptidase inhibitor 1 (TIMP1) Biomarker Activity (AID 2283062); settings: primary human foreskin fibroblasts; actives raise or lower the signal
Summary of the method: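 Human foreskin fibroblast primary cultures dosed for 24 h; secreted/surface TIMP-1 quantified by ELISA. Bidirectional curve fitting against DMSO baseline; cytotoxicity tracked in parallel cultures by SRB total-protein staining.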

[10] = read-out: Monokine induced gamma interferon (MIG), CXCL9 (gene 4283); assay: BSK_hDFCGF_MIG: BioMAP Diversity Plus: hDFCGF Assay for Monokine induced gamma interferon (MIG) Biomarker Activity (AID 2283063); settings: primary human foreskin fibroblasts; actives raise or lower the signal
Summary of the method: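 MIG/CXCL9 measured by ELISA 24 h after dosing primary human skin fibroblasts. Activity fitted in both directions against DMSO controls. Cytotoxicity was checked in parallel cultures by SRB staining read at 560 nm.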

[11] = read-out: Vascular cell adhesion molecule 1 (VCAM1), VCAM1 (gene 7412); assay: BSK_hDFCGF_VCAM1: BioMAP Diversity Plus: hDFCGF Assay for Vascular cell adhesion molecule 1 (VCAM1) Biomarker Activity (AID 2283065); settings: primary human foreskin fibroblasts; actives raise or lower the signal;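 for AC50: VCAM-1 protein level quantified by ELISA after 24 h chemical exposure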
Summary of the method: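 Human foreskin fibroblast primary cells dosed with chemical, VCAM-1 measured by ELISA at 24 h. Bidirectional curve fitting relative to DMSO as negative control/baseline.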

[12] = read-out: Plasminogen activator inhibitor-1 (PAI1), SERPINE1 (gene 5054); assay: BSK_hDFCGF_PAI1: BioMAP Diversity Plus: hDFCGF Assay for Plasminogen activator inhibitor-1 (PAI1) Biomarker Activity (AID 2283066); settings: primary human foreskin fibroblasts; actives raise or lower the signal
Summary of the method: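 PAI-1 levels in human dermal foreskin fibroblasts were quantified by ELISA 24 h after dosing, with gain or loss analysed against DMSO. Overt cytotoxicity was checked by sulforhodamine B total-protein staining in parallel cultures.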

[13] = read-out: Intercellular Adhesion Molecule 1 (ICAM1), ICAM1 (gene 3383); assay: BSK_KF3CT_ICAM1: BioMAP Diversity Plus: KF3CT Assay for Intercellular Adhesion Molecule 1 (ICAM1) Biomarker Activity (AID 2283067); settings: primary human keratinocytes with fibroblasts; actives raise or lower the signal
Summary of the method: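 Human keratinocyte–foreskin fibroblast co-culture was treated for 24 h. Cell-surface ICAM-1 was quantified by ELISA, fitted bidirectionally relative to DMSO. Cytotoxicity was checked in parallel cultures by SRB total-protein staining.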

[14] = read-out: Interferon-gamma inducible Protein 10 (IP10), CXCL10 (gene 3627); assay: BSK_KF3CT_IP10: BioMAP Diversity Plus: KF3CT Assay for Interferon-gamma inducible Protein 10 (IP10) Biomarker Activity (AID 2283068); settings: primary human keratinocytes with fibroblasts; actives raise or lower the signal
Summary of the method: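 Signal is secreted/surface IP-10 by ELISA in a human primary skin co-culture of keratinocytes and foreskin fibroblasts, taken 24 h post-dosing; DMSO served as negative control.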

[15] = BSK_KF3CT_SRB: Viability Assessment in the BioMAP Diversity Plus: KF3CT Assay (AID 2283069); settings: primary human keratinocytes with fibroblasts;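 note: read 24 h after compound addition; fitted for both signal gain and loss against DMSO baseline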
Summary of the method: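 SRB read-out at 560 nm (0.1% stain, TCA-fixed cells) gauges overt cytotoxicity in a human skin keratinocyte–fibroblast co-culture 24 h post-dosing. Signal change was fitted bidirectionally relative to DMSO control.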

[16] = read-out: Interleukin-1 alpha (IL1a), IL1A (gene 3552); assay: BSK_KF3CT_IL1a: BioMAP Diversity Plus: KF3CT Assay for Interleukin-1 alpha (IL1a) Biomarker Activity (AID 2283070); settings: primary human keratinocytes with fibroblasts; actives raise or lower the signal
Summary of the method: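 Primary skin co-culture (keratinocytes, foreskin fibroblasts), 24 h exposure; ELISA for IL-1a; bidirectional curve fit vs DMSO.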

[17] = read-out: TIMP metallopeptidase inhibitor 2 (TIMP2), TIMP2 (gene 7077); assay: BSK_KF3CT_TIMP2: BioMAP Diversity Plus: KF3CT Assay for TIMP metallopeptidase inhibitor 2 (TIMP2) Biomarker Activity (AID 2283071); settings: primary human keratinocytes with fibroblasts; actives raise or lower the signal
Summary of the method: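 TIMP-2 measured by ELISA at 24 h in human keratinocyte/fibroblast primary co-cultures exposed to chemicals. Both increases and decreases were fitted against DMSO. Parallel cultures were stained with SRB for total protein as an overt-cytotoxicity check.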

[18] = read-out: Transforming growth factor beta 1 (TGFb1), TGFB1 (gene 7040); assay: BSK_KF3CT_TGFb1: BioMAP Diversity Plus: KF3CT Assay for Transforming growth factor beta 1 (TGFb1) Biomarker Activity (AID 2283072); settings: primary human keratinocytes with fibroblasts; actives raise or lower the signal
Summary of the method: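 ELISA quantifies TGF-b1 at 24 h post-dose in a primary human skin co-culture of keratinocytes and fibroblasts, with gain or loss judged against DMSO. Parallel SRB total-protein staining flags overt cytotoxicity.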

[19] = read-out: Matrix Metallopeptidase 1 (MMP1), MMP1 (gene 4312); assay: BSK_hDFCGF_MMP1: BioMAP Diversity Plus: hDFCGF Assay for Matrix Metallopeptidase 1 (MMP1) Biomarker Activity (AID 2283064); settings: primary human foreskin fibroblasts; actives raise or lower the signal
Summary of the method: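 ELISA read-out of MMP1 from human foreskin fibroblasts (primary skin cells), 24 h post-dose. Gain or loss of signal was fitted bidirectionally versus DMSO negative control; cytotoxicity was checked by SRB in parallel cultures.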

[20] = read-out: Collagen III, COL3A1 (gene 1281); assay: BSK_hDFCGF_CollagenIII: BioMAP Diversity Plus: hDFCGF Assay for Collagen III Biomarker Activity (AID 2283056); settings: primary human foreskin fibroblasts; actives raise or lower the signal
Summary of the method: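 Human foreskin fibroblast primary cultures sampled 24 h after dosing; Collagen III quantified by ELISA. Signal fitted bidirectionally against DMSO baseline.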

Measured: AC50

Cc1ncc([C@@H](CCCCCCc2ccc3c(n2)NCCC3)CC(=O)O)cn1
active: [2] 0.148 µM
inactive: [1] | [3] | [4] | [5] | [6] | [7] | [8] | [9] | [10] | [11] | [12] | [13] | [14] | [15] | [16] | [17] | [18]

CCc1ccc(O)c(C(C)(C)C)c1
active: [1] 35.2 µM | [5] 36.3 µM | [6] 34.5 µM | [7] 27.4 µM | [8] 36.2 µM | [9] 31.1 µM | [10] 32.6 µM | [19] 31.8 µM | [11] 30.4 µM | [12] 28.1 µM | [13] 31.2 µM | [14] 36.8 µM | [15] 35.7 µM | [16] 30.5 µM | [18] 33.5 µM
inactive: [2] | [3] | [4]

CC(C)C(=O)Nc1ccc([N+](=O)[O-])c(C(F)(F)F)c1
active: [20] 31.7 µM
inactive: [1] | [2] | [3] | [4] | [5] | [6] | [7] | [8] | [10] | [11] | [12] | [13] | [14] | [15] | [16] | [18]

CCCCCCCCCCCCCCCCOS(=O)(=O)O
inactive: [2] | [3]
active: [1] 6.13 µM | [4] 2.46 µM | [5] 15.5 µM | [6] 5.25 µM | [7] 10.2 µM | [8] 13.7 µM | [9] 18.2 µM | [10] 13.1 µM | [19] 16.6 µM | [11] 5.95 µM | [12] 9.1 µM | [13] 14.9 µM | [14] 11.9 µM | [15] 15.8 µM | [16] 15.6 µM | [18] 17.4 µM

O=c1[nH]cnc2c1ncn2[C@H]1CC[C@@H](CO)O1
inactive: [1] | [2] | [3] | [4] | [5] | [6] | [8] | [10] | [11] | [12] | [13] | [14] | [15] | [16] | [18]

OCCNCCO
inactive: [1] | [2] | [3] | [4] | [5] | [6] | [7] | [8] | [9] | [10] | [11] | [12] | [13] | [14] | [15] | [16] | [18]

CC1(C)C(=O)N(Cl)C(=O)N1Cl
inactive: [1] | [2] | [3] | [4] | [5] | [6] | [7] | [8] | [10] | [11] | [12] | [13] | [14] | [15] | [16] | [17] | [18]

OC[C@H]1O[C@@H]2O[C@H]3[C@H](O)[C@@H](O)[C@@H](O[C@H]4[C@H](O)[C@@H](O)[C@@H](O[C@H]5[C@H](O)[C@@H](O)[C@@H](O[C@H]6[C@H](O)[C@@H](O)[C@@H](O[C@H]7[C@H](O)[C@@H](O)[C@@H](O[C@H]1[C@H](O)[C@H]2O)O[C@@H]7CO)O[C@@H]6CO)O[C@@H]5CO)O[C@@H]4CO)O[C@@H]3CO
inactive: [1] | [2] | [3] | [4] | [5] | [6] | [7] | [8] | [10] | [11] | [12] | [13] | [14] | [15] | [16] | [18]
